The source made the active and inactive calls. How the source made its calls: active means hit-call score of the fitted dose curve at least 0.9, where 1 is the maximum; inactive means score below 0.9.

Settings in all cases: mRNA level, 48 h; actives raise or lower the signal
Read-out in experiment [1]: Paternally Expressed 10 (PEG10), PEG10 (gene 23089)
Kind of experiment: LTEA_HepaRG_PEG10: Life Technologies and Expression Analysis (LTEA) Assay for Paternally Expressed 10 (PEG10) using HepaRG (AID 2283520). The method in brief:
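Differentiated HepaRG cells, plated 48 h then switched to serum-free induction medium, were exposed in duplicate for 48 h to eight half-log concentrations topping at 100 uM in 0.5% DMSO. PEG10 mRNA was quantified by TaqMan qRT-PCR, normalised to ACTB, GAPDH and POLR2A.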

Read-out in experiment [2]: Nuclear factor NF-kappa-B p105 subunit (Homo sapiens) (UniProt P19838)
Kind of experiment: LTEA_HepaRG_NFKB1: Life Technologies and Expression Analysis (LTEA) Assay for Nuclear Factor Kappa B Subunit 1 (NFKB1) using HepaRG (AID 2283521). The method in brief:
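Differentiated human HepaRG cells were exposed for 48 h in serum-free induction medium to eight concentrations (top 100 uM, half-log steps, 0.5% DMSO), in duplicate. NFKB1 mRNA was measured by TaqMan qRT-PCR, normalized to ACTB/GAPDH/POLR2A, and fitted bidirectionally against DMSO.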

Read-out in experiment [3]: Protein phosphatase 2A (PPP2R4), PTPA (gene 5524)
Kind of experiment: LTEA_HepaRG_PPP2R4: Life Technologies and Expression Analysis (LTEA) Assay for Protein phosphatase 2A (PPP2R4) using HepaRG (AID 2283522). Summed up:
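Differentiated HepaRG cells in serum-free induction medium were exposed in duplicate for 48 h to eight concentrations, top 100 uM with half-log dilutions, in 0.5% DMSO. PPP2R4 mRNA was quantified by TaqMan qRT-PCR, normalized to ACTB, GAPDH and POLR2A.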

Read-out in experiment [4]: Phosphatase and tensin (PTEN), PTEN (gene 5728)
Kind of experiment: LTEA_HepaRG_PTEN: Life Technologies and Expression Analysis (LTEA) Assay for Phosphatase and tensin (PTEN) using HepaRG (AID 2283523). The method in brief:
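Differentiated human HepaRG cells, plated 48 h then switched to serum-free induction medium, were exposed in duplicate for 48 h to eight half-log concentrations up to 100 uM in 0.5% DMSO. PTEN mRNA measured by TaqMan qRT-PCR, normalized to ACTB/GAPDH/POLR2A, bidirectional fit versus DMSO.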

Read-out in experiment [5]: solute carrier (SLC22A1), SLC22A1 (gene 6580)
Kind of experiment: LTEA_HepaRG_SLC22A1: Life Technologies and Expression Analysis (LTEA) Assay for solute carrier (SLC22A1) using HepaRG (AID 2283524). Summed up:
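Human HepaRG cells were plated 48 h, switched to serum-free induction medium, then exposed in duplicate for 48 h to 8-point half-log series from 100 uM in 0.5% DMSO. SLC22A1 mRNA measured by qRT-PCR, normalized to ACTB/GAPDH/POLR2A, fitted bidirectionally versus DMSO.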

Read-out in experiment [6]: NAD(P)H dehydrogenase [quinone] 1 (NQO1), NQO1 (gene 1728)
Kind of experiment: LTEA_HepaRG_NQO1: Life Technologies and Expression Analysis (LTEA) Assay for NAD(P)H dehydrogenase [quinone] 1 (NQO1) using HepaRG (AID 2283526). The method in brief: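 Differentiated HepaRG cells, plated 48 h and then switched to serum-free induction medium, were exposed in duplicate for 48 h to 8-point half-log concentrations up to 100 uM in 0.5% DMSO. mRNA measured by qRT-PCR, normalized to ACTB, GAPDH, POLR2A; bidirectional fit versus DMSO.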

Read-out in experiment [7]: Nuclear factor erythroid 2-related factor 2 (Homo sapiens) (UniProt Q16236)
Kind of experiment: LTEA_HepaRG_NFE2L2: Life Technologies and Expression Analysis (LTEA) Assay for Nuclear factor erythroid 2-related factor 2 (NFE2L2) Transcription Factor using HepaRG (AID 2283527).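 On outcome: TaqMan qRT-PCR transcript level normalised to ACTB GAPDH and POLR2A housekeeping genes.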 The method in brief: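 Differentiated human HepaRG cells in serum-free induction medium were exposed for 48 h to eight concentrations (top 100 uM, half-log dilutions, 0.5% DMSO), in duplicate. NFE2L2 mRNA was quantified by TaqMan qRT-PCR, normalized to ACTB, GAPDH and POLR2A, with bidirectional fitting versus DMSO.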

Read-out in experiment [8]: succinate dehydrogenase complex iron sulfur subunit B (SDHB), SDHB (gene 6390)
Kind of experiment: LTEA_HepaRG_SDHB: Life Technologies and Expression Analysis (LTEA) Assay for succinate dehydrogenase complex iron sulfur subunit B (SDHB) using HepaRG (AID 2283528). The method in brief:
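HepaRG, 48 h exposure, 8-pt half-log series from 100 uM in 0.5% DMSO, duplicates. Readout: SDHB mRNA by Fluidigm qRT-PCR vs housekeeping genes; bidirectional fit relative to DMSO.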

Read-out in experiment [9]: solute carrier (SLCO1B1), SLCO1B1 (gene 10599)
Kind of experiment: LTEA_HepaRG_SLCO1B1: Life Technologies and Expression Analysis (LTEA) Assay for solute carrier (SLCO1B1) using HepaRG (AID 2283530). Summed up:
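SLCO1B1 transcript levels were quantified by TaqMan qRT-PCR using three housekeeping genes for normalization. This followed 48 h chemical exposure (100 uM top, half-log, 8 points, 0.5% DMSO) of HepaRG liver cells, with gain or loss fitted relative to DMSO.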

Read-out in experiment [10]: sulfotransferase 2A1 (SULT2A1), SULT2A1 (gene 6822)
Kind of experiment: LTEA_HepaRG_SULT2A1: Life Technologies and Expression Analysis (LTEA) Assay for sulfotransferase 2A1 (SULT2A1) using HepaRG (AID 2283531). The method in brief: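 Expression change of SULT2A1, by qRT-PCR with three housekeeping-gene normalization, was scored bidirectionally versus DMSO. Cells: differentiated HepaRG, dosed in duplicate for 48 h across 8 points, highest 100 µM, half-log dilution, 0.5% DMSO.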

Read-out in experiment [11]: Transforming Growth Factor (TGFA), TGFA (gene 7039)
Kind of experiment: LTEA_HepaRG_TGFA: Life Technologies and Expression Analysis (LTEA) Assay for Transforming Growth Factor (TGFA) using HepaRG (AID 2283532). Summed up: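 Differentiated human HepaRG cells, plated 48 h then switched to serum-free induction medium, were exposed in duplicate for 48 h to 8-point half-log series from 100 uM in 0.5% DMSO. TGFA mRNA measured by qRT-PCR, normalized to ACTB/GAPDH/POLR2A, bidirectional fit versus DMSO.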

Read-out in experiment [12]: Transforming Growth Factor (TGFB1), TGFB1 (gene 7040)
Kind of experiment: LTEA_HepaRG_TGFB1: Life Technologies and Expression Analysis (LTEA) Assay for Transforming Growth Factor (TGFB1) Transporter using HepaRG (AID 2283533). The method in brief:
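TGFB1 transcript measured by qRT-PCR with normalisation to three housekeeping genes (ACTB, GAPDH, POLR2A); human HepaRG line treated in duplicate for 48 hr with an 8-point series topping at 100 uM, 0.5% DMSO vehicle, bidirectionally fitted.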

Read-out in experiment [13]: TIMP1, TIMP1 (gene 7076)
Kind of experiment: LTEA_HepaRG_TIMP1: Life Technologies and Expression Analysis (LTEA) Assay for TIMP1 using HepaRG (AID 2283534).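 On outcome: TaqMan qRT-PCR signal normalized to ACTB GAPDH and POLR2A housekeeping genes.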 The method in brief: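 Bidirectional change in TIMP1 transcript versus 0.5% DMSO, measured by TaqMan qRT-PCR with three housekeeping genes for normalization. HepaRG human liver cells dosed 48 h in duplicate, top concentration 100 uM with half-log dilutions.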

Read-out in experiment [14]: Tumor necrosis factor receptor 1 (TNFRSF1A), TNFRSF1A (gene 7132)
Kind of experiment: LTEA_HepaRG_TNFRSF1A: Life Technologies and Expression Analysis (LTEA) Assay for Tumor necrosis factor receptor 1 (TNFRSF1A) using HepaRG (AID 2283535). The method in brief: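 mRNA measured by qRT-PCR (TaqMan, Fluidigm arrays) against ACTB/GAPDH/POLR2A housekeepers after 48 h chemical exposure of HepaRG cells. Top concentration 100 uM, half-log 8-point series, duplicates; vehicle 0.5% DMSO, both fit directions.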

Read-out in experiment [15]: Thyroid Hormone Responsive (THRSP), THRSP (gene 7069)
Kind of experiment: LTEA_HepaRG_THRSP: Life Technologies and Expression Analysis (LTEA) Assay for Thyroid Hormone Responsive (THRSP) using HepaRG (AID 2283536). The method in brief: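 Differentiated human HepaRG cells were exposed in duplicate for 48 h in serum-free induction medium to eight concentrations (top 100 uM, half-log steps, 0.5% DMSO). Expression was quantified by TaqMan qRT-PCR, normalized to ACTB, GAPDH and POLR2A, with bidirectional fitting against DMSO.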

Read-out in experiment [16]: Cellular tumor antigen p53 (Homo sapiens) (UniProt P04637)
Kind of experiment: LTEA_HepaRG_TP53: Life Technologies and Expression Analysis (LTEA) Assay for Tumor Protein P53 (TP53) using HepaRG (AID 2283537). Summed up:
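HepaRG, 48 h exposure, top 100 uM, half-log 8-point, 0.5% DMSO vehicle, duplicates. Read: TP53 mRNA by TaqMan qRT-PCR, normalised to ACTB/GAPDH/POLR2A; bidirectional fit vs DMSO.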

Read-out in experiment [17]: UDP glucuronosyltransferase (UGT1A1), UGT1A1 (gene 54658)
Kind of experiment: LTEA_HepaRG_UGT1A1: Life Technologies and Expression Analysis (LTEA) Assay for UDP glucuronosyltransferase (UGT1A1) using HepaRG (AID 2283538). Summed up:
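Differentiated human HepaRG cells in serum-free induction medium were exposed in duplicate for 48 h to eight half-log concentrations up to 100 uM in 0.5% DMSO. UGT1A1 mRNA was quantified by TaqMan qRT-PCR, normalized to ACTB, GAPDH and POLR2A, and fitted bidirectionally against DMSO.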

Read-out in experiment [18]: UDP glucuronosyltransferase (UGT1A6), UGT1A6 (gene 54578)
Kind of experiment: LTEA_HepaRG_UGT1A6: Life Technologies and Expression Analysis (LTEA) Assay for UDP glucuronosyltransferase (UGT1A6) using HepaRG (AID 2283539). Summed up: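 Expression was quantified by TaqMan qRT-PCR on Fluidigm arrays with ACTB/GAPDH/POLR2A normalization and bidirectional fitting against 0.5% DMSO. HepaRG cells (~100,000/well) were treated in duplicate for 48 h at eight half-log concentrations up to 100 uM in serum-free induction medium.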

Read-out in experiment [19]: Pyruvate Dehydrogenase Kinase 4 (PDK4), PDK4 (gene 5166)
Kind of experiment: LTEA_HepaRG_PDK4: Life Technologies and Expression Analysis (LTEA) Assay for Pyruvate Dehydrogenase Kinase 4 (PDK4) using HepaRG (AID 2283525). The method in brief:
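Differentiated human HepaRG cells, pre-cultured 48 h, were exposed in duplicate for 48 h in serum-free induction medium to eight half-log concentrations up to 100 uM in 0.5% DMSO. PDK4 mRNA was quantified by qRT-PCR, normalized to ACTB, GAPDH and POLR2A, bidirectional fitting versus DMSO.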

Chain of Cellular tumor antigen p53 (Homo sapiens) (P04637 whole entry, looked up): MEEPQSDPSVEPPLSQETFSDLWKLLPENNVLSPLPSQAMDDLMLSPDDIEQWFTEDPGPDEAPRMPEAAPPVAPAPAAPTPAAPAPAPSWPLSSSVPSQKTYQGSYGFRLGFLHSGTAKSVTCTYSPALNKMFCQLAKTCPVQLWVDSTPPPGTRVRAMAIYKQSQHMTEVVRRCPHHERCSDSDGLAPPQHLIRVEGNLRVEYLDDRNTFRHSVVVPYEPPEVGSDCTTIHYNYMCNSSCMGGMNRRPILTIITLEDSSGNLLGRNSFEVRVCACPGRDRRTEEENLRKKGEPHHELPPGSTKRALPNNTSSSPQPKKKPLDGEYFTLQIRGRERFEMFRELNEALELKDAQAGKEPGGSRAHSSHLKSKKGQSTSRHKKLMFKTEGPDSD
Chain of Nuclear factor erythroid 2-related factor 2 (Homo sapiens) (Q16236 whole entry, looked up): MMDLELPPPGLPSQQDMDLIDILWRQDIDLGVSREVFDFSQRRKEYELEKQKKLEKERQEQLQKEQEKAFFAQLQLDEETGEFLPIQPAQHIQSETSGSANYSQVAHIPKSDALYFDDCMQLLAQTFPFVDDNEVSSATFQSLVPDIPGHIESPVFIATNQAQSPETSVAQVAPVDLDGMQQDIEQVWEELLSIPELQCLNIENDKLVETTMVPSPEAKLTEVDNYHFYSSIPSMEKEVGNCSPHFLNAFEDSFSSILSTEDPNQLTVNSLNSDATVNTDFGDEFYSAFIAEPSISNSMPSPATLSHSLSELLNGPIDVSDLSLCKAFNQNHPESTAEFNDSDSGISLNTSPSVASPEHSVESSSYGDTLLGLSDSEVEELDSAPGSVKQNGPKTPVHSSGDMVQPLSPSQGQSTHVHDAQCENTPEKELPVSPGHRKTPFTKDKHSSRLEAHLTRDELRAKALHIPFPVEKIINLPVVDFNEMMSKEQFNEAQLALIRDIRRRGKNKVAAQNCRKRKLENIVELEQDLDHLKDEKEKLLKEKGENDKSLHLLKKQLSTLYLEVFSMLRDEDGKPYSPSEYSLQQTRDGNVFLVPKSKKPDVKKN
Chain of Nuclear factor NF-kappa-B p105 subunit (Homo sapiens) (P19838 whole entry, looked up): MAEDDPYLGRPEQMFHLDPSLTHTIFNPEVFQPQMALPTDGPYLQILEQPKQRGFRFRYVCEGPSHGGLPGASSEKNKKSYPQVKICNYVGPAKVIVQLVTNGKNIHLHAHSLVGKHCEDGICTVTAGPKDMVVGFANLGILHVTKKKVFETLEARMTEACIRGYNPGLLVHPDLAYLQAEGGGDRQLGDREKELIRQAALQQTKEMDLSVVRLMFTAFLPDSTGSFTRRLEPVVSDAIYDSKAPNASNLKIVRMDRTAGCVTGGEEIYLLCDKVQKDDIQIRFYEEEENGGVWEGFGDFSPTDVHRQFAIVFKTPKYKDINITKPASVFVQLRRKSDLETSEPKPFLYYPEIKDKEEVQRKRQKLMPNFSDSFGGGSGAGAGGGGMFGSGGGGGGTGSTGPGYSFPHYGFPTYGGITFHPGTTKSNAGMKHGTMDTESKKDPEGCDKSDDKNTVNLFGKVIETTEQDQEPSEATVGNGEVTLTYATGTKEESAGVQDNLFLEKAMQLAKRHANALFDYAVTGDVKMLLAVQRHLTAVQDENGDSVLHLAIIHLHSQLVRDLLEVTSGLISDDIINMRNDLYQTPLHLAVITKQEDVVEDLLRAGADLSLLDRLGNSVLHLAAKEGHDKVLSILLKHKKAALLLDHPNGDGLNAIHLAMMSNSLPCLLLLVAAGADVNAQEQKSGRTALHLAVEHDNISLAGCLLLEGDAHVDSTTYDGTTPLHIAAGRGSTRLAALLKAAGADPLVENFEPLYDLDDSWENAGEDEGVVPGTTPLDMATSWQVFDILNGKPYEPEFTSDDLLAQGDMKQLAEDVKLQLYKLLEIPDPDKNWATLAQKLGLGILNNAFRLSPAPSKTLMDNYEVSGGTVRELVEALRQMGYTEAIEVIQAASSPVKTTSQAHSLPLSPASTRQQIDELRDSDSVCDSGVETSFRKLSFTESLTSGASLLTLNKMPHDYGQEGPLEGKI

For the compound `c1ccc2ccccc2c1`, the outcome in [1], in experiment [2], in experiment [3], in [4], in experiment [5] and in [6] was inactive. For the same compound, the outcome in experiment [7], in experiment [8], in [9], in [10], in experiment [11] and in experiment [12] was inactive. Moreover, the compound was called inactive in experiment [13], in experiment [14], in [15], in experiment [16] and in experiment [18]. In addition, the AC50 in experiment [17] is 17.4 µM (active).
Consider `CCCCCc1ccc(N)cc1`, for which the call in [1], in experiment [2], in [3], in [4], in experiment [5] and in experiment [7] was inactive. For the same compound, the outcome in experiment [8], in experiment [9], in experiment [10], in [11], in experiment [12] and in experiment [13] was inactive. For the same compound, the call in experiment [14], in experiment [15], in experiment [16], in experiment [17] and in experiment [18] was inactive.
Take `CN(C)c1ccc(C(=C2C=CC(=[N+](C)C)C=C2)c2ccc(N(C)C)cc2)cc1`: the half-maximal activity concentration (AC50) is 6.63 µM (active) in experiment [1]; 12.9 µM (active) in experiment [3]; 26.1 µM (active) in experiment [4]; 3.62 µM (active) in [5]; 32.4 µM (active) in experiment [19]; 5 µM (active) in experiment [6]. Besides, the AC50 was 12.7 µM (active) in experiment [7]; 11.1 µM (active) in experiment [8]; 4.64 µM (active) in [9]; 3.54 µM (active) in experiment [10]; 68.7 µM (active) in experiment [12]; 74.2 µM (active) in experiment [13]. The AC50 in experiment [14] is 8.56 µM (active); in experiment [15] it was 2.48 µM (active); in experiment [16], 23.3 µM (active); in experiment [17], 16.8 µM (active); in experiment [18], 10.4 µM (active). For the same compound, the compound was called inactive in experiment [11].

By AC50 is commonly meant the midpoint of the concentration-response curve, whichever way the signal moves.

For the origin of these results see PubChem BioAssay (EPA / NIEHS).
